A selection: hits, their analogues and other compounds. The true share with any hit is near 6.4%.
Gal4-VP16 FLuc: inhibits Gal4-VP16 luciferase reporter, ROR gamma counter-screen; Drosophila S2 Gal4-VP16 UAS-luciferase, luminescence, 20 h; Potency, µM (top dose mostly 53.6 µM), inactives show top-dose activity, negative = inhibition, actives largely listed as inhibitors; 310,000 tested, 3.5% active; AID 2546;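 also: Gal4-VP16 expression switched on by copper sulfate through the metallothionein promoter; nearly all actives have a fitted effect of over 50% in size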
RORg inh: inhibitors of mouse ROR gamma transcriptional activity; Potency, µM (doses to about 53.6 µM), for inactives: at the highest dose activity change, negative = inhibition, most hits filed as inhibitors; 310,000 tested, 5.4% active; AID 2551; Drosophila S2 Gal4-RORgamma UAS-luciferase reporter, 20 h; also: nearly all actives have a fitted effect of over 60% in size
Target sequence (P51450 whole entry, looked up, the tested form may be a part): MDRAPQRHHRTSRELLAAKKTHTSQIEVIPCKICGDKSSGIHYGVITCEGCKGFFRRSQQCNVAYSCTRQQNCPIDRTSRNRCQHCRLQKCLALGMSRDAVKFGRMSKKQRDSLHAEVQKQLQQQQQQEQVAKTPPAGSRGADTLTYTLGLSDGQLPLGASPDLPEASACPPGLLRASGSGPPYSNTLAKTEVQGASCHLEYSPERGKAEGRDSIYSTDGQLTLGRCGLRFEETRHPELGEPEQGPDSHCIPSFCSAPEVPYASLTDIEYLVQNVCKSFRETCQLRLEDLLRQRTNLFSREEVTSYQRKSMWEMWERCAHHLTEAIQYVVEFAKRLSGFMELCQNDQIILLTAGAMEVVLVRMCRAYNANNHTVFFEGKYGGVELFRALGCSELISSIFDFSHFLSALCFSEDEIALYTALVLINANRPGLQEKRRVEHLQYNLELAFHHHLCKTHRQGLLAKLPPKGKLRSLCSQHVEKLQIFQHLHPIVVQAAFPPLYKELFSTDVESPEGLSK
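Schneider cells (Drosophila), stable Gal4 DBD–ROR gamma + UAS-luc; 1 hr cmpd preincubation; Cu2+ induction 700 uM final; 20 hr ambient; luminescence.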
Luc counter: counter-screen: inhibitors of Kinase-Glo firefly luciferase; Q27757; Kinase-Glo luciferase, ATP luminescence, 8 min; Potency, µM (highest dose often 38.3 µM), inactives show at the highest dose activity change, negative = inhibition, hits mostly inhibitors; 200,000 tested, 0.28% active; also: nearly all actives have a fitted effect of over 60% in size
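Compounds were added to a substrate mix at pH 7.2 (50 mM imidazole, 10 uM ATP, within the enzyme's linear range), followed by Kinase-Glo detection reagent; luminescence was measured after 8 minutes at ambient temperature.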
* hit, by the source's call; ? = inconclusive; nt = no result shown; [ ] = remark or other dose. Calls follow the shape of the dose curve; as a rule, active = well fitted curve in the direction sought with a large enough effect; inconclusive = small, poorly fitted or top-dose-only effect, or another doubt; inactive = no such curve, though single readings can be large; an effect the other way counts as inactive or inconclusive. % is scaled to controls: 0 for no effect and ±100 for the full control effect; potency is read from the fitted curve at half-maximal effect.

SMILES	Gal4-VP16 FLuc	RORg inh	Luc counter
CCn1c(SCc2ccc(Cl)cc2Cl)nc2nc3c(cc2c1=O)CCCC3	6%	7.1µM*	-3%
COC(=O)c1sc2cc(C(F)(F)F)cnc2c1-c1cccnc1	-9%	-18%	1%
O=C(CSCc1ccccc1Br)NNC(=S)NCc1ccco1	10µM*	?	nt
CC12CC3(C)CC(C)(C1)CC(C(=O)NC(=S)NC(C)(C)C)(C2)C3	-1%	-15%	0%
CC(C)c1c(C(=O)N/N=C/c2ccc3c(c2)OCO3)nnn1-c1nonc1N	0%	24%	nt
Cc1cccc(NC(=O)c2ccc([N+](=O)[O-])o2)n1	?	11µM*	0%
O=C(CCC(=O)Nc1ccc(F)cc1)N/N=C/c1cc([N+](=O)[O-])ccc1O	-11%	10µM*	1%
NNC(=S)NC1CCS(=O)(=O)C1 (stereo not given)	4.5µM*	2.8µM*	nt
CN(c1ccccc1)S(=O)(=O)c1cccc(NC(=O)CSc2n[nH]c(N)n2)c1	7.1µM*	?	nt
O=[N+]([O-])c1cccnc1S(=O)(=O)c1ccccc1	7.1µM*	8.9µM*	nt
Cc1ccn(-c2n[nH]c(C)c2[N+](=O)[O-])n1	-5%	13µM*	0%
Clc1cccc(-c2ccc(C=Nc3ccc(N4CCOCC4)cc3)o2)c1	?	-6%	1%
COc1ccc(CNC(=S)NCc2ccc(Cl)cc2)cc1OC	22µM*	?	nt
Cc1ccc(F)cc1CNC(=O)C1CCC(=O)N(CC2CCCCC2)C1 (stereo not given)	-4%	?	nt
C[C@H](NC(=O)[C@@H](Cc1c[nH]c2ccccc12)NC(=O)[C@@H](N)Cc1cnc[nH]1)C(=O)N[C@@H](Cc1c[nH]c2ccccc12)C(=O)N[C@H](Cc1ccccc1)C(=O)N[C@@H](CCCCN)C(N)=O	6%	-13%	nt
Cn1cc(C(=O)N/N=C/c2ccc3c(c2)OCO3)c2ccccc21	10%	-14%	nt
COc1cccc(-n2c(=O)c3c(C)c(C(=O)N(C)C)sc3n(CC(=O)NCC3CCCO3)c2=O)c1 (stereo not given)	-8%	0%	-2%
CCOc1ccccc1NC(=O)/C(C#N)=C/c1c(C)nn(-c2ccc(F)cc2)c1Cl	-10%	0%	3%
O=C(O)c1cc(N=Nc2c(O)ccc3ccccc23)cc(C(=O)O)c1	0%	-8%	-13%
CC(=O)c1c(O)cc(O)c(C(C)=O)c1O	10µM*	?	nt
CNC(=S)Nc1cc(C(F)(F)F)ccc1Cl	2%	-21%	0%
CN(C)S(=O)(=O)c1ccc(-c2cn3ccccc3n2)cc1	18µM*	34%	-23%
O=C(Nc1cccc2ccccc12)N1N=CCC1c1ccccc1 (stereo not given)	-9%	16%	nt
CCCn1c(C)nc2c(NC3CCCCC3)nc(C)nc21	9%	16µM*	-4%
CCC1=NN(C(=O)CCc2ccc3c(c2)OCO3)C(O)(C(F)(F)F)C1 (stereo not given)	3%	11µM*	4%
SMILES	Gal4-VP16 FLuc	RORg inh	Luc counter
COc1cccc2c1OCC(C(=O)Nc1nccs1)=C2	?	11µM*	nt
Cc1nn(-c2ccccc2)c(Cl)c1/C=N/NC(=O)c1ccccc1NS(=O)(=O)c1cccs1	-24%	?	26%
COC(CN(C)S(=O)(=O)c1cc2c3c(c1)CCN3C(=O)CC2)OC	3%	-3%	nt
O=C1NC2(CCCCC2)Cc2ccccc21	5%	21%	-2%
CN(Cc1ccccc1)C(=S)NC(=O)C1CCCCC1	15%	-3%	nt
c1ccc(Nc2nc3ccccc3[nH]2)nc1	?	2µM*	-6%
CCCCCC(=O)NN1C(=S)N(c2ccc(OC)cc2)C(=O)C1CC(=O)Nc1ccccc1 (stereo not given)	-8%	-21%	nt
Cc1cccc(OCCSc2nc3ccccc3n2CC(=O)O)c1	3%	7%	nt
[O-]/C(=C(\C(=S)NCc1ccccc1)[n+]1ccccc1)c1ccc(Cl)s1	-2%	?	6%
c1ccc(-n2nnnc2Sc2ncnc3sc4c(c23)CCCC4)cc1	?	?	0%
COc1ccc(C(C(=O)NCC2CCCO2)N(C(=O)c2snc(C(N)=O)c2N)c2ccc(C)cc2)cc1OC (stereo not given)	6%	3%	nt
O=C(CNCc1ccccc1)Nc1ccc(Cl)cc1	?	1%	nt
COc1cc(/C=N/NC(=O)c2ccncc2)ccc1OC(=O)c1ccco1	-4%	-10%	nt
O=[N+]([O-])/C=C\c1ccc(N2CCCC2)c(F)c1	-16%[10 µM]	?	-5%
Cc1cc(C(=O)Nc2ccccc2N2CCCCC2)no1	-2%	-7%	nt
NCCCC[C@H](NC(=O)CNC(=O)[C@@H]1CCCN1C(=O)[C@H](Cc1ccc(O)cc1)NC(=O)CN)C(=O)N[C@@H](Cc1ccccc1)C(=O)O	-3%	7%	nt
O=C(O)C(O)C(O)c1nc2ccccc2[nH]1 (stereo not given)	-12%	24%	2%
COc1ccccc1NC(=O)NCC(c1ccco1)N1CCCCC1 (stereo not given)	14%	-36%	-2%
CC1CC(CN)CC(CO)C1 (stereo not given)	-1%	-13%	0%
Cc1cc(Nc2ccccc2F)n2nc(C)nc2n1	-6%	-18%	1%
CCCCn1c(-c2c(Cl)c(C)nn2C)n[nH]c1=S	-2%	2.2µM*	-5%
CN1CCN(c2ncc3nc(-c4ccccc4)c(=O)n(CCC#N)c3n2)CC1	7%	-22%	-4%
CCOC(=O)Cc1csc(NC(=O)CSc2nccn2C)n1	8%	0%	nt
C/C(=N\Nc1nccnc1Cl)c1ccc(F)cc1	2.8µM*	5.6µM*	?
CC(=O)OC[C@H]1O[C@@H](O/N=C(\C)CCN2CCCc3nc(C)c(C)cc32)[C@H](OC(C)=O)[C@@H](OC(C)=O)[C@H]1OC(C)=O	-3%[10 µM]	-1%[10 µM]	nt
SMILES	Gal4-VP16 FLuc	RORg inh	Luc counter
FC(F)(F)c1cc(CN2CCCC3(CCNCC3)C2)cc(C(F)(F)F)c1	3%	15%	-3%
COc1cccc(NC(=S)NNC(=O)C(C)n2nc(C)c([N+](=O)[O-])c2C)c1 (stereo not given)	-18%	?	2%
O=C(NC1CCN(S(=O)(=O)c2cccc(F)c2)CC1)c1cccc(F)c1	-10%	-7%	nt
O=C(N/N=C1/C[C@@H](O)[C@@H](O)[C@@H]2[C@@H]3C(=O)N(C[C@@H]4CCCO4)C(=O)[C@H]3CC[C@@H]12)OCc1ccccc1	6%[10 µM]	6%[10 µM]	nt
COc1cc2c(cc1OC)C(C)N(C(=S)Nc1ccccc1)CC2 (stereo not given)	-14%	?	nt
CC(=O)NCC(=O)N1CCCC(C(=O)c2ccc(Oc3ccccc3)cc2)C1 (stereo not given)	-4%	40%	4%
CNC(=O)CSc1nc2[nH]ncc2c(=O)[nH]1	-4%	-11%	2%
O=C(NC(=S)NCC1CCCO1)c1ccccc1[N+](=O)[O-] (stereo not given)	-11%	10µM*	3%
Nc1ncnc(Sc2ncccn2)c1[N+](=O)[O-]	7.1µM*	4µM*	1%
CCOC(=O)c1[nH]cnc1C(=O)Nc1ccccn1	0%	?	nt
O=C(CCN1C(=O)/C(=C/c2ccccc2Cl)SC1=S)Nc1ccccc1C(=O)O	2%	34%	nt
CCOc1ccccc1N1CCN(C(=S)NC(=O)C23CC4CC(CC(C4)C2)C3)CC1	3.5µM*	3.5µM*	-1%
CC(C)c1cccc2nc3c(c([Si](C)(C)C(C)(C)C)c12)Cn1c-3cccc1=O	0%	10%	-1%
COc1ccc(/C=C2/SC(=O)N(CCC(=O)Nc3ccccc3C(=O)O)C2=S)cc1	4%	-10%	nt
